Experimental data from PubChem BioAssay AID1508621 (National Center for Advancing Translational Sciences (NCATS), 2021).
Inconclusive results are not listed. The source made the active and inactive calls. Calls come from the whole dose curve; as a rule, active = well fitted inhibition curve with a large enough effect; inconclusive = small, poorly fitted or top-dose-only effect; inactive = no such curve, though single readings can be large or run the other way.

Test: Confirmatory qHTS for Identification of Small Molecule Inhibitors of Huntingtin Promoter Activity; note: nearly all actives have a fitted effect of over 65% in size;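 for activity change, negative = inhibition: 0% = vehicle control and -100% = zero luminescence signal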
Details: HEK293 HTT promoter firefly luciferase reporter, 24 h; series mostly up to 57.5 µM; activity change, negative = inhibition: at the top concentration
Summary of the method: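 HEK293 luciferase reporter cells, 2,500/well, cultured 24 h, then exposed to compounds at up to 57.5 uM final for 24 h at 37C. Firefly luciferase luminescence read; normalized to vehicle (0%) and zero RLU (-100%).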
Potency is the fitted concentration of half-maximal effect.

Activity change, negative = inhibition, inactive:
CCc1c(C)sc2c1CCN(Cc1ccc(F)cc1)C2c1ccccc1 (stereo not given) -16.4%
CCn1cc(C(=O)N2CCN(c3ccc(C)cc3)C(C)C2)c(=O)c2cc(S(=O)(=O)N3CCCC3)ccc21 (stereo not given) -9.37%
Cn1c(=O)n(C)c2cc(NS(=O)(=O)c3ccc(F)cc3)ccc21 38.7%
CCN(CCCNC(=O)CSc1cc(=O)n(CC)c2ccccc12)c1ccccc1 -20.2%
Cc1c(NS(C)(=O)=O)cccc1-c1nc2ccccc2s1 -24.1%
COc1cc(OC)cc(C(=O)Nc2c(C(=O)Nc3ccc(F)cc3)oc3ccccc23)c1 -6.52%
CC(C)c1ccc(C2=CC(c3cccc(Cl)c3)n3c(nc4ccccc43)N2)cc1 (stereo not given) -47.6%
CC(=O)Nc1ccc(S(=O)(=O)Nc2cc(-c3cn4ccccc4n3)ccc2C)cc1 10.7%
CO[C@H]1C=CC=C(C)C(=O)NC2=CC(=O)C(NCCN(C)C)=C(C[C@@H](C)C[C@H](OC)[C@@H](O)[C@@H](C)C=C(C)[C@@H]1OC(N)=O)C2=O 10.9%

Potency, active:
O=C(CN(c1cccc(C(F)(F)F)c1)S(=O)(=O)c1ccccc1)Nc1cccc(Cl)c1 26.9 µM
O=C(c1ccc(CS(=O)c2ccccc2Cl)o1)N1CCN(c2cccc(C(F)(F)F)c2)CC1 (stereo not given) 3.38 µM
Cc1cccc(NC(=O)c2c(NC(=O)C(F)(F)F)sc3c2CCCCC3)c1 2.39 µM
CCOc1ccc(S(=O)(=O)N(C(C)=O)c2ccc3oc(C)c(C(=O)OC)c3c2)cc1 4.78 µM
COc1cccc(N2CCN(C(=O)c3ccc4nc(N5CCC(C)CC5)sc4c3)CC2)c1 8.49 µM
COc1ccccc1N=c1scc(-c2ccc(S(=O)(=O)N3CCCC3)cc2)n1C 4.78 µM
